PubChem BioAssay (Tox21)
Records with an inconclusive call do not appear. Calls of active or inactive are those of the source. Unless noted, calls come from the whole dose curve; as a rule, active = well fitted curve in the direction sought with a large enough effect in the repeat runs; inconclusive = weak or mixed curves; inactive = no such curve, though single readings can be large; an effect the other way counts as inactive or inconclusive.

Key:
[1] = qHTS assay to identify small molecule antagonists of the sonic hedgehog signaling (Shh) pathway (AID 1259369; calls by dose curve; note: nearly all actives have a fitted effect of over 45% in size)
Outline: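 For antagonist detection, the reporter line received test compounds together with conditioned medium, incubated 24hr at 37 C, 5% CO2, then luminescence was recorded following 30min room-temperature luciferase reagent incubation.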

[2] = target: Estrogen receptor beta (Homo sapiens) (UniProt Q92731); assay: qHTS assay to identify small molecule antagonists of the estrogen receptor beta (ER-beta) signaling pathway (AID 1259378; active = well fitted inhibition curve with a large enough effect in the signal ratio in the repeat runs, not every such curve was filed as active; the % refers to the signal ratio)
Outline: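 Antagonist mode: compounds added to beta-lactamase reporter HEK293T ER-beta-UAS cells stimulated with E2 (1nM final), 16 hr at 37C. LiveBLAzer B/G FRET substrate, 2 hours room temperature, fluorescence read-out.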

[3] = qHTS assay to identify small molecule agonists of the estrogen receptor beta (ER-beta) signaling pathway - cell viability counter screen (AID 1259380); note: nearly all actives have a fitted effect of over 30% in size
Outline: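 CellTiter-Glo read, 30 min RT, same wells as bla assay; cells ER-beta-UAS-bla HEK293T; 16 hr compound, 37C; medium 2% charcoal-stripped FBS.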

[4] = target: Androgen receptor (Homo sapiens) (UniProt P10275); assay: qHTS assay to identify small molecule agonists of the androgen receptor (AR) signaling pathway in the presence of an antagonist (AID 1259381; calls by dose curve; note: nearly all actives have a fitted effect of over 15% in size)
Outline: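 Test compounds at 15 concentrations were incubated for 16hr with MDA-kb2 reporter cells in presence of 3.0uM nilutamide (final). Signal: ONE-Glo luciferase luminescence.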

[5] = qHTS assay to identify small molecule antagonists of the estrogen receptor beta (ER-beta) signaling pathway - cell viability counter screen (AID 1259382);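 note: HEK293T cells carrying ER-beta-UAS-bla reporter stimulated with estradiol; series mostly up to about 92 µM; nearly all actives have a fitted effect of over 55% in size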
Outline: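 In this multiplexed counter screen, cells were seeded at 2,000 per well in medium with 2% charcoal-stripped FBS and incubated 6 hr before compound and 1nM final E2 were added. Sixteen hours later, ATP-based luminescence reported viability.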

[6] = target: Estrogen receptor (Homo sapiens) (UniProt P03372); assay: qHTS assay to identify small molecule agonists of the estrogen receptor alpha (ER-alpha) signaling pathway in the presence of an antagonist (AID 1259383; calls by dose curve; note: top concentration of the series differs between compounds; nearly all actives have a fitted effect of over 15% in size)
Outline: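 Stably transfected VM7Luc4E2 reporter cells, kept 5 days in charcoal-stripped serum, received ICI-182,780 at 10.0nM final before compound addition. Following 22hr incubation at 37C and 5% CO2, luciferase signal was read by luminescence.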

[7] = qHTS assay to identify small molecule agonists of the estrogen receptor alpha (ER-alpha) signaling pathway in the presence of an antagonist - cell viability counter screen (AID 1259386);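 note: series mostly up to about 92 µM; cells exposed to compounds for 22 h at 37 °C before the viability read; nearly all actives have a fitted effect of over 30% in size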
Outline: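 Viability counter screen using VM7Luc4E2 (full-length ER-alpha, four ERE-luciferase). The cells were treated with compounds alongside ICI-182,780 10.0nM for 22hr, and live-cell protease fluorescence was quantified with CellTiter-Fluor.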

[8] = target: Progesterone receptor (Homo sapiens) (UniProt P06401); assay: qHTS assay to identify small molecule agonists of the progesterone receptor (PR) signaling pathway (AID 1346784; calls by dose curve; note: nearly all actives have a fitted effect of over 30% in size)
Outline: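 Compounds were tested for PR agonism in HEK 293T cells bearing a beta-lactamase gene under UAS control. Treatment lasted 16 hr at 37C; signal came from fluorescence of a FRET substrate.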

[9] = target: Progesterone receptor (Homo sapiens) (UniProt P06401); assay: qHTS assay to identify small molecule antagonists of the progesterone receptor (PR) signaling pathway (AID 1346795; active = well fitted inhibition curve with a large enough effect in the signal ratio in the repeat runs, not every such curve was filed as active; the % refers to the signal ratio)
Outline: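 In HEK293T cells bearing the PR-UAS-bla reporter, compound effects on promegestone-driven (1 nM) beta-lactamase expression are assessed after 16 hr using a fluorescent FRET substrate incubated 2 hr at room temperature.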

[10] = qHTS assay to identify small molecule agonists of the progesterone receptor (PR) signaling pathway - cell viability counter screen (AID 1346799; calls by dose curve; note: nearly all actives have a fitted effect of over 45% in size)
Outline: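 Here, 3,000 PR-UAS-bla HEK293T cells per well were treated with compounds for 16 hr after a 6 hr preincubation at 37C and 5% CO2; cell viability is the CellTiter-Glo luminescence signal.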

[11] = qHTS assay to identify small molecule antagonists of the TGF-beta/Smad signaling pathway - cell viability counter screen (AID 1346824); note: nearly all actives have a fitted effect of over 50% in size
Outline: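 Cytotoxicity counter-screen run in the same wells as the beta-lactamase Smad reporter read: CellTiter-Glo luminescence after 30 min at room temperature. HEK 293T SBE-bla cells had 5 hr compound exposure at 37 C with TGF-beta1 (0.25 ng/mL stock).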

[12] = qHTS assay to identify small molecule agonists of the TGF-beta/Smad signaling pathway - cell viability counter screen (AID 1346829); note: top concentration of the series differs between compounds; nearly all actives have a fitted effect of over 45% in size
Outline: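 After overnight seating at 37 C and 5% CO2, reporter cells got compounds for 5 hr and FRET substrate for 2 hr; cell viability then came from CellTiter-Glo luminescence.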

[13] = target: Thyrotropin-releasing hormone receptor (Homo sapiens) (UniProt P34981); assay: qHTS assay to identify small molecule antagonists of the thyrotropin-releasing hormone receptor (TRHR) signaling pathway (AID 1346877; active = well fitted inhibition curve with a large enough effect in the repeat runs, not every such curve was filed as active; note: series mostly up to about 51 µM)
Outline: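 Following an 18 h incubation at 37 °C and a 2 h calcium dye load, TRHR-HEK293 cells were exposed to compound (5 min, room temperature) and challenged with TRH, 1 nM final.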

[14] = target: Thyrotropin-releasing hormone receptor (Homo sapiens) (UniProt P34981); assay: qHTS assay to identify small molecule agonists of the thyrotropin-releasing hormone receptor (TRHR) signaling pathway (AID 1346891; calls by dose curve; note: series mostly up to about 58 µM)
Outline: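 Screening of agonists relied on calcium signalling in HEK293 cells expressing human TRHR: dye loading 2 h at 37 °C preceded compound addition and a 3-min fluorescence time course.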

[15] = qHTS assay to identify small molecule agonists of the androgen receptor (AR) signaling pathway in the presence of an antagonist - cell viability counter screen (AID 1259379);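 note: MDA-kb2 human breast cancer cells carrying an MMTV luciferase reporter; series mostly up to about 92 µM; nearly all actives have a fitted effect of over 25% in size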
Outline: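 Seed MDA-kb2 at 3,000 cells/well; incubate 5 hr, 37C, 0% CO2. Add nilutamide to 3.0uM final, then pin compounds at 15 concentrations. Incubate 16 hr. Add CellTiter-Fluor at 15 hr, read fluorescence after 1 hr.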

[16] = qHTS assay to identify small molecule antagonists of the progesterone receptor (PR) signaling pathway - cell viability counter screen (AID 1346798); note: series mostly up to about 92 µM; nearly all actives have a fitted effect of over 50% in size
Outline: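 Following a 4 hr attachment, PR-UAS-bla HEK293T cells in charcoal-stripped FBS medium were exposed to compounds with R5020 for 16 hr; CellTiter-Glo was added and luminescence read after 30 min at room temperature.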

[17] = qHTS assay to identify small molecule agonists of the TGF-beta/Smad signaling pathway (AID 1346859; active = well fitted activation curve with a large enough effect in the signal ratio in the repeat runs, not every such curve was filed as active; the % refers to the signal ratio; note: series mostly up to about 77 µM)
Outline: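 Each well held 4,000 SBE-bla HEK 293T cells incubated overnight before compound addition; 5 hr later the cleavable FRET substrate went on for 2 hr at room temperature, and fluorescence was read at two emissions.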

[18] = target: Thyrotropin receptor (Homo sapiens) (UniProt P16473); assay: qHTS assay to identify small molecule antagonists of the thyroid stimulating hormone receptor (TSHR) signaling pathway (AID 1259385; calls by dose curve; note: nearly all actives have a fitted effect of over 20% in size)
Outline: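 Antagonist mode: compound-treated TSHR-expressing HEK293 cells were stimulated with 1.5 ng/mL TSH (final) in presence of Ro20-1724 for 30 min at RT. HTRF cAMP detection after 1 h; each compound tested at 15 concentrations, triplicate.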

[19] = qHTS assay to identify small molecule agonists or antagonists of the thyroid stimulating hormone receptor (TSHR) signaling pathway - wild type cell line counter screen (AID 1259384; calls by dose curve)
Outline: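 Counter screen in untransfected Hek293: compounds (15-point titration, triplicate) plus phosphodiesterase inhibitor Ro20-1724 added after 18 h plating; 30 min RT. Intracellular cAMP via competitive d2/cryptate immunoassay, 1 h incubation.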

Measured: Potency

Chain of Estrogen receptor beta (Homo sapiens) (Q92731 whole entry, looked up): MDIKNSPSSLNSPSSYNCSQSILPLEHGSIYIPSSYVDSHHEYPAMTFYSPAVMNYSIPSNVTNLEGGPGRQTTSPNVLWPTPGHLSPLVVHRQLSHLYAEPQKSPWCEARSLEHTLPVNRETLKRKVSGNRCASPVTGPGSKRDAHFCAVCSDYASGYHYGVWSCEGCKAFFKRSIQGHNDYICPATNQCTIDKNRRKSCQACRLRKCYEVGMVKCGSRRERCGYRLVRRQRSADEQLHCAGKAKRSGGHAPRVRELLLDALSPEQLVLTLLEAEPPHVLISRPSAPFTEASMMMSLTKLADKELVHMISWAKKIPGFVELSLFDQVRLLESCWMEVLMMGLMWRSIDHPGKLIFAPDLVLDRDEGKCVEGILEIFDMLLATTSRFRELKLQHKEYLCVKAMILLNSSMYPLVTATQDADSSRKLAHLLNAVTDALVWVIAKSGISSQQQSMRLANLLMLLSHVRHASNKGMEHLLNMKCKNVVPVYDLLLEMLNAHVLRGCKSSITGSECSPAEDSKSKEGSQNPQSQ
Chain of Progesterone receptor (Homo sapiens) (P06401 whole entry, looked up): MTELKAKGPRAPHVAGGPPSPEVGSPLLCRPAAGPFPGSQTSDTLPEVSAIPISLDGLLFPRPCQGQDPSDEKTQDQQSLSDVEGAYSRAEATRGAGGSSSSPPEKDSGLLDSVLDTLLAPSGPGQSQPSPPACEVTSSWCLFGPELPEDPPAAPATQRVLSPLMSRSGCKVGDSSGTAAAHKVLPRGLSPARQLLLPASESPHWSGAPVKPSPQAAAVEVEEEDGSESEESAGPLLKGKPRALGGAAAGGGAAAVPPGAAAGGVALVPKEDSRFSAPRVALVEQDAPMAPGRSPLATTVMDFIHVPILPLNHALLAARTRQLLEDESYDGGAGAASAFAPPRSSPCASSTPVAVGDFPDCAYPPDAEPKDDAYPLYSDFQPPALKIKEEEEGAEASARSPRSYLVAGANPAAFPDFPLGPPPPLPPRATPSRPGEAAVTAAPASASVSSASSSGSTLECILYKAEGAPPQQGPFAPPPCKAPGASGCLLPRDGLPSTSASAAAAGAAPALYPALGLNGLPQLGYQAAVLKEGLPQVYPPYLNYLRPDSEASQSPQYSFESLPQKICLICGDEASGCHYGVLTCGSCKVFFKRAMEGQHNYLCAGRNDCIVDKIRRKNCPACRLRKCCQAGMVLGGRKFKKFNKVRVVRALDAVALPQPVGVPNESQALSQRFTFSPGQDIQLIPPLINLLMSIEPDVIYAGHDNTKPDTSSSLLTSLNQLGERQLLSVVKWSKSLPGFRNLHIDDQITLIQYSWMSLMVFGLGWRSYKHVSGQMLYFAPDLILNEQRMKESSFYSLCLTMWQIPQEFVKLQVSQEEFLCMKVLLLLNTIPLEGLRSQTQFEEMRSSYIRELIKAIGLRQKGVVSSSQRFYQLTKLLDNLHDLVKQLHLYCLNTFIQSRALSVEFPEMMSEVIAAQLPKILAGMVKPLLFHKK
Chain of Estrogen receptor (Homo sapiens) (P03372 whole entry, looked up): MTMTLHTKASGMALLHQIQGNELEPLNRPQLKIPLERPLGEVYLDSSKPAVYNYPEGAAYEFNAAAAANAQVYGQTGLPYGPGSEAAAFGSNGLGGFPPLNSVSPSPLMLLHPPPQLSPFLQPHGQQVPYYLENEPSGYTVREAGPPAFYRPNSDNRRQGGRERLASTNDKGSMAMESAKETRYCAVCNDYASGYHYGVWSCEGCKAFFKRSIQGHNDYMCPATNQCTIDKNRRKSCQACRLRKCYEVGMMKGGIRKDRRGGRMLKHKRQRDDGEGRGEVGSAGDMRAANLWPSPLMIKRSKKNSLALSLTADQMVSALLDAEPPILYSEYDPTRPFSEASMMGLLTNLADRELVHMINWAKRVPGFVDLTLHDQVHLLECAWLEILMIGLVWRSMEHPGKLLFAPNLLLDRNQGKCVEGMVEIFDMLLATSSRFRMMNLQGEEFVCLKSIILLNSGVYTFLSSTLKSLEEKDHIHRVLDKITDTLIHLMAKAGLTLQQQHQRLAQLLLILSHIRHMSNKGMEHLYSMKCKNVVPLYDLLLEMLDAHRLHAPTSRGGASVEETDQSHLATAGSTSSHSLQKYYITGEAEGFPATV
Chain of Thyrotropin-releasing hormone receptor (Homo sapiens) (P34981 whole entry, looked up): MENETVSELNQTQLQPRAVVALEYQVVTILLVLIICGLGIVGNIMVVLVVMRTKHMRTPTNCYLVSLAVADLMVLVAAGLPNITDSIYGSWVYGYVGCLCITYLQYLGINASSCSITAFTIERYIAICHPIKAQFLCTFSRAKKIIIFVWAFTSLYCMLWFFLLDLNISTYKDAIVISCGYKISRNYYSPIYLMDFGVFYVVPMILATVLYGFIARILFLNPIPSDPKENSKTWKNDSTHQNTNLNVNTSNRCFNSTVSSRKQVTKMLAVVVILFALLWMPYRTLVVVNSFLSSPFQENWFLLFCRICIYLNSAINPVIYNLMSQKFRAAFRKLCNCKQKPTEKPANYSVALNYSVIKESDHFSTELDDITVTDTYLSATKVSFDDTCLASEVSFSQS
Chain of Thyrotropin receptor (Homo sapiens) (P16473 whole entry, looked up): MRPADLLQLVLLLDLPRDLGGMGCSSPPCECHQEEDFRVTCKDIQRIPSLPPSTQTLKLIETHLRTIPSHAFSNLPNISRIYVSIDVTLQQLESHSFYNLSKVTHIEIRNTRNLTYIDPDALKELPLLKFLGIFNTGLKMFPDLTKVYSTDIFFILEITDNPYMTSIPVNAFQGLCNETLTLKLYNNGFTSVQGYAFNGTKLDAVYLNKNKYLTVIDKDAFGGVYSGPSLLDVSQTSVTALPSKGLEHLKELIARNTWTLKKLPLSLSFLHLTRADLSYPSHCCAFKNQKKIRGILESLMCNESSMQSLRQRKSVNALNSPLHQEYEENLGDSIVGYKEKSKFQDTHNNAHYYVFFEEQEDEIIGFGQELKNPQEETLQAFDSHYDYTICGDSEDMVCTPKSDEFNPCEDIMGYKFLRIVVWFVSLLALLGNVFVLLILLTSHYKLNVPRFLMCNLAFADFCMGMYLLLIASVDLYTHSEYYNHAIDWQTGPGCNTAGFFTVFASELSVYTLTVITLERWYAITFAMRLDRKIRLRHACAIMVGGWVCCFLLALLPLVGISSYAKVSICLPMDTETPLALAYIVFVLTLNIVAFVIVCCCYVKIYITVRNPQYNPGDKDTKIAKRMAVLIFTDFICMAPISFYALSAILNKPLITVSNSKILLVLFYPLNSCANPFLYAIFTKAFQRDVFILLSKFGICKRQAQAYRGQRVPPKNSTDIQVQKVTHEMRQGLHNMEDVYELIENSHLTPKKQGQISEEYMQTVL
Chain of Androgen receptor (Homo sapiens) (P10275 whole entry, looked up): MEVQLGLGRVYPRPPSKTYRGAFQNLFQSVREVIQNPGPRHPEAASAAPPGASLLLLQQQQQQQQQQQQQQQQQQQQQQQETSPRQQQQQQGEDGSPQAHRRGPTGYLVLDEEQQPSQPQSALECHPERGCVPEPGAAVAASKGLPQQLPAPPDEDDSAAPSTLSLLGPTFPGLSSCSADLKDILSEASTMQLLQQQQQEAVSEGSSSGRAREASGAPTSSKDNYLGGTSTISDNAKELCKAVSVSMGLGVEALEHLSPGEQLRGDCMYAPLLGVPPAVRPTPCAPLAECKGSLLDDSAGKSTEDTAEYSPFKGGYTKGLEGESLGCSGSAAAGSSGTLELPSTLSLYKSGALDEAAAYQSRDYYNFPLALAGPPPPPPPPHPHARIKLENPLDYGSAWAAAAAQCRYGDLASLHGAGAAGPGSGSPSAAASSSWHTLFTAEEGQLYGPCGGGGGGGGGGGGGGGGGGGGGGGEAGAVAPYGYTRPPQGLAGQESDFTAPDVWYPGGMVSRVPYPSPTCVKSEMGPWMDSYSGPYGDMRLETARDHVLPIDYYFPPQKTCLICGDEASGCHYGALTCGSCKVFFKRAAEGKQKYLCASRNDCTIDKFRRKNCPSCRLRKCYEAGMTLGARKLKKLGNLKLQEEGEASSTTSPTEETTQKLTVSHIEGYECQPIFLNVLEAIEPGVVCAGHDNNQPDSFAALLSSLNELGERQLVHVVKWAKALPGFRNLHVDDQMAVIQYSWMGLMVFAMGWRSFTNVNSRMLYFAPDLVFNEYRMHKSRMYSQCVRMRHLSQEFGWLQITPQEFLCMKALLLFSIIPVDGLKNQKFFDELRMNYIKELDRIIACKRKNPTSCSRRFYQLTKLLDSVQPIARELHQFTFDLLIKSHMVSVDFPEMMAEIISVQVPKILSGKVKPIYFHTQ

C1CCC2OC2C1 (configuration not stated)
not listed: [15] | [16] | [17] | [18] | [19]
inactive: all other assays above

Cc1cccc(C(C)(C)C)c1O
not listed: [4] | [18] | [19]
inactive: all other assays above

CCCCCCCCCCCCCCC1CO1 (configuration not stated)
not listed: [4] | [15] | [19]
inactive: all other assays above

CC(C)CCCCCCOC(=O)c1ccc(C(=O)OCCCCCCC(C)C)c(C(=O)OCCCCCCC(C)C)c1
not listed: [4] | [6] | [17]
inactive: all other assays above
